Test results: PubChem BioAssay
Activity calls are given as the source filed them.

Key:
[1] = small molecules captured by biotinylated probe aFSTL3 – biochemical, small-molecule microarray, fluorescence 635/667, stem cell growth factor project, primary screen (AID 1064); conditions: higher = more signal;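 also: measures binding of the biotinylated anti-FSTL3 antibody to printed compounds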
[2] = binders from COS7 lysate, DM2A8 probe, primary screen, torsin A project, cell lysate, small-molecule microarray, fluorescence 635/667 (AID 1065); conditions: higher = more signal, COS7 lysate expressing mutant human TOR1A
[3] = small molecules captured by biotinylated probe aFGF2 – biochemical, small-molecule microarray, fluorescence 635/667, stem cell growth factor project, primary screen (AID 1067); conditions: higher = more signal;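 also: measures binding of biotinylated aFGF2 protein to printed compounds on slides; z-score merges feature fluorescence and signal-to-noise across triplicate slides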
[4] = small molecules captured by biotinylated probe aFGF10 – biochemical, small-molecule microarray, fluorescence 635/667, stem cell growth factor project, primary screen (AID 1071); conditions: higher = more signal;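 also: score merges 667 nm spot intensity and signal to noise from triplicate slides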
[5] = target: Neurogenic locus notch homolog protein 2 (Homo sapiens) (UniProt Q04721); assay: small molecules binding Notch2 protein – biochemical, small-molecule microarray, 635 nm fluorescence, stem cell growth factors, primary screen (AID 1073); conditions: higher = more signal
Neurogenic locus notch homolog protein 2 (Homo sapiens), sequence (Q04721 whole entry, looked up, canonical isoform): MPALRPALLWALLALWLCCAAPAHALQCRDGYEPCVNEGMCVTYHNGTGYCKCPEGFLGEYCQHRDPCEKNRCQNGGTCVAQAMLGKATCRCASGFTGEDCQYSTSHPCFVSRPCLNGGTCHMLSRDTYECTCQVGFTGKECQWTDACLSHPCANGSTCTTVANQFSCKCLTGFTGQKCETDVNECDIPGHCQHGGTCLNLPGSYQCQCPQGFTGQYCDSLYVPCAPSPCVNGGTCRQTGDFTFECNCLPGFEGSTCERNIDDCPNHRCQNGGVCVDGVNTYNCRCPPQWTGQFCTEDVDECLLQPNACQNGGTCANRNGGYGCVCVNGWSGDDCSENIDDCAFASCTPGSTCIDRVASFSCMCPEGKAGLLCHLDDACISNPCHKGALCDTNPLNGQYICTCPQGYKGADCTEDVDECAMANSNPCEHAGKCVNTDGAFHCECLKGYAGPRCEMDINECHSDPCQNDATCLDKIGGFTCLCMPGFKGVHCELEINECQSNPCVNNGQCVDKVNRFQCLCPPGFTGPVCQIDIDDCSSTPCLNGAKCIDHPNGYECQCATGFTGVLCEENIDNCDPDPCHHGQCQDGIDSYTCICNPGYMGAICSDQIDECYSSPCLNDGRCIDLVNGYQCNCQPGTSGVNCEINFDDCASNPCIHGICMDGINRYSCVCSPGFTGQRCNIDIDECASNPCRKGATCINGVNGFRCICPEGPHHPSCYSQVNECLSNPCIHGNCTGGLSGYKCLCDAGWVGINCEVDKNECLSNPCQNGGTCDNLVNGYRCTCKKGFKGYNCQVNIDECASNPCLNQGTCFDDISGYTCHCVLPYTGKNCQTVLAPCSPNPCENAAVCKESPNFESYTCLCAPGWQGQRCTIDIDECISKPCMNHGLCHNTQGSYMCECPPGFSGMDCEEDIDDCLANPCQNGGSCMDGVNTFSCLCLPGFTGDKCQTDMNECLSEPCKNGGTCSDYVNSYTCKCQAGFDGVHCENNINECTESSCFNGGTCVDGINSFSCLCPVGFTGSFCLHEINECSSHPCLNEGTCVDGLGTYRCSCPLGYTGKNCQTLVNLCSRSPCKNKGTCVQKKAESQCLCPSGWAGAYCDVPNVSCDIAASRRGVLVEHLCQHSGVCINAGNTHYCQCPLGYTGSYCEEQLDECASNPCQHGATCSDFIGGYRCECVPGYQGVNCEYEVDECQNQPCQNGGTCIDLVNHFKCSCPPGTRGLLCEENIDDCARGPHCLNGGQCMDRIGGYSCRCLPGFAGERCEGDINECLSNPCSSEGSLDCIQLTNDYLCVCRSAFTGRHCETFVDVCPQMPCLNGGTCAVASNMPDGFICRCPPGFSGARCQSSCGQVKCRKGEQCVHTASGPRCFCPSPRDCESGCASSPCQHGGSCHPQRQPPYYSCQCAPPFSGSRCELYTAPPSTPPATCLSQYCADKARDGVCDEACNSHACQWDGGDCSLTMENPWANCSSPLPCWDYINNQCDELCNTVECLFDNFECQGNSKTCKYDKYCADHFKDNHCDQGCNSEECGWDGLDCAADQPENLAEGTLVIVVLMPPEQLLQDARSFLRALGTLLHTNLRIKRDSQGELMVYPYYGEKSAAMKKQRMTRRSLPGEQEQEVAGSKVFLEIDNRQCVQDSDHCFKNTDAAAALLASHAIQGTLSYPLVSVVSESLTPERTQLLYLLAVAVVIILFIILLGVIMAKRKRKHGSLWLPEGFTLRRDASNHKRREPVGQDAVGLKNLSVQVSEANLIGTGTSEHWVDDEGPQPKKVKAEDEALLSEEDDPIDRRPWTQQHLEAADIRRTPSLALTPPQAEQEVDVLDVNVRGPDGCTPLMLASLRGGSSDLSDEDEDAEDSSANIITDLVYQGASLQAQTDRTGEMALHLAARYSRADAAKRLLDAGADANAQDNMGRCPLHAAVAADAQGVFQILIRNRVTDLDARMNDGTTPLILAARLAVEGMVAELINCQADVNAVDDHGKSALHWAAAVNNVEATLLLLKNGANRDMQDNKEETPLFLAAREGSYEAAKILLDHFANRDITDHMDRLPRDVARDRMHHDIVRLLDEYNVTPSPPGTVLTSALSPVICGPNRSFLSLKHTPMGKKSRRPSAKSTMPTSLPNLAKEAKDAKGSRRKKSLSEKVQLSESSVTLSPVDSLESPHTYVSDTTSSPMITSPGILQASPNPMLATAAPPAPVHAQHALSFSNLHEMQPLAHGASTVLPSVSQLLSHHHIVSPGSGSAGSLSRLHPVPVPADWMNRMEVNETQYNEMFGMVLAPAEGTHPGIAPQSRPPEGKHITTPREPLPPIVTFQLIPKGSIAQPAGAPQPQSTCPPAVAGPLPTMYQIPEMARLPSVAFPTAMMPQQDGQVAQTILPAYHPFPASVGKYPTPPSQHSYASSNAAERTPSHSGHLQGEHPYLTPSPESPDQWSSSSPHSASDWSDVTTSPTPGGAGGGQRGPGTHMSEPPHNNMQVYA

[6] = target: Pro-neuregulin-1, membrane-bound isoform (Homo sapiens) (UniProt Q02297); assay: small molecules binding neuregulin-1 protein – biochemical, small-molecule microarray, fluorescence 635/667, psychiatric disease protein project, primary screen (AID 1075); conditions: NRG1 binding, 635 nm fluorescence, higher = more signal;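 also: score combines 667 nm spot fluorescence with signal to noise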
Pro-neuregulin-1, membrane-bound isoform (Homo sapiens), sequence (Q02297 whole entry, looked up, the tested form may be a part, canonical isoform): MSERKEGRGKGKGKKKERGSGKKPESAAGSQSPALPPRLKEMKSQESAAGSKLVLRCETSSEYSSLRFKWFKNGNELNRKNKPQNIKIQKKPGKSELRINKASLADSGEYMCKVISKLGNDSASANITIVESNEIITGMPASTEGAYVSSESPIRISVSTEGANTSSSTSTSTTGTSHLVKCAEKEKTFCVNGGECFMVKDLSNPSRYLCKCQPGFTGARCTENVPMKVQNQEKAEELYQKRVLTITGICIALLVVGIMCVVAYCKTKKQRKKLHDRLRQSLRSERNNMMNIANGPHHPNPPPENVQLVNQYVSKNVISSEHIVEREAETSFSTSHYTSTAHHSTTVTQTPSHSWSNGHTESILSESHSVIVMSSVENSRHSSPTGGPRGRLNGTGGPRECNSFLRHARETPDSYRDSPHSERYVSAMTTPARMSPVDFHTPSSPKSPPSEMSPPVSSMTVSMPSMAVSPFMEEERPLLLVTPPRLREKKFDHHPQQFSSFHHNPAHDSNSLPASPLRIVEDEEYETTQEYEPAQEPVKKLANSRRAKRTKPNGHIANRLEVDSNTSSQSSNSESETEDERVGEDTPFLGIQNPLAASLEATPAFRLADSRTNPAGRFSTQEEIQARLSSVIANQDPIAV

[7] = system: Neuregulin-1 EGF-like domain; assay: small molecules binding NRG1 EGF domain – biochemical, small-molecule microarray, 635 nm fluorescence, primary screen (AID 1081); conditions: higher = more signal;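 also: binding of the protein to compounds printed on small-molecule microarray slides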
[8] = FRG1 expression reporter modulators in myotubes – cell-based, C2C12 myotubes, firefly/Renilla luciferase, luminescence, FRG1 inhibition for FSHD, primary screen (AID 1084); conditions: FRG1 promoter luciferase, higher = more signal, called active from +8 up or from −8 down
[9] = small molecules captured by biotinylated probe aFST – biochemical, small-molecule microarray, fluorescence 635/667, stem cell growth factor project, primary screen (AID 1086); conditions: higher = more signal;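 also: score merges 667 nm fluorescence with signal-to-noise of each printed compound spot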
[10] = binders of probe aHhip on microarray, primary screen, stem cell growth factor project, biochemical, small-molecule microarray, fluorescence 635/667 (AID 1087); conditions: higher = more signal;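 also: score merges spot fluorescence at 667nm with spot signal to noise ratio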
[11] = system: PRMT1 (protein arginine N-methyltransferase 1); assay: small molecules binding arginine methyltransferase PRMT1 – biochemical, small-molecule microarray, 635 nm fluorescence, primary screen (AID 1088); conditions: higher = more signal;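 also: binding of Prmt1 protein to compounds spotted on small-molecule microarray slides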
[12] = growth effects on S. cerevisiae YJM789 – YJM789 clinical isolate, OD600, 24 h, basal, primary screen (AID 1089); conditions: higher = more signal, called active from +8 up or from −8 down;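 also: growth of clinical yeast isolate S. cerevisiae YJM 789 seeded 1000 cells per well; test concentration not given here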
[13] = S. pombe growth modifiers, basal conditions – strain 972, OD600, 24 h, no modulator, primary screen (AID 1090);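 also: basal condition with compound alone and no growth modifier present; test concentration not given here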; conditions: S. pombe 972 growth, higher = more signal, called active from +8 up or from −8 down
[14] = budding yeast growth modifiers under rapamycin – strain BY4716, OD600, 96 h, primary screen (AID 1091); also: test concentration not given here; conditions: S. cerevisiae BY4716 + rapamycin, higher = more signal, called active from +8 up or from −8 down
[15] = target: Torsin-1A-interacting protein 2 (Homo sapiens) (UniProt Q8NFQ8); assay: small molecules binding lysate-expressed LULL1 – cell lysate, human LULL1 lysate, 635/667 nm fluorescence, primary screen (AID 1092); conditions: small-molecule microarray, hLULL1 lysate binding, 635 nm fluorescence; higher = more signal;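 also: probe is lysate of COS7 cells overexpressing human LULL1; score merges per-feature 667 nm fluorescence with signal-to-noise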
Torsin-1A-interacting protein 2 (Homo sapiens), sequence (Q8NFQ8 whole entry, looked up): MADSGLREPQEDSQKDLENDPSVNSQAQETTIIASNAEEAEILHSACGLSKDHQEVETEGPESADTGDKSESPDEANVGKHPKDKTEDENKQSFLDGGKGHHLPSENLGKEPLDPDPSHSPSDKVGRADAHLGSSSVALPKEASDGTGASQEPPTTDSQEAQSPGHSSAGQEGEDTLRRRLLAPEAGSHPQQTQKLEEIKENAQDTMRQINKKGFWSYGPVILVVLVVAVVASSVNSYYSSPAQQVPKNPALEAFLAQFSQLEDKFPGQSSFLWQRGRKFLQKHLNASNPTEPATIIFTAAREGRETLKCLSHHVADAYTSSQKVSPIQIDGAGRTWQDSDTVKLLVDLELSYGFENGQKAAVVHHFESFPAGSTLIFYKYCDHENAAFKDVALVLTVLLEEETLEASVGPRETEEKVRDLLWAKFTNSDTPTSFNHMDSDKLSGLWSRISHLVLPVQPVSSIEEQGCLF

[16] = optical density change of DRC41 E. coli – strain DRC41, OD650, 24 h, E. coli filamentation project, primary screen (AID 1093);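 also: MC1000 strain lacking acrAB efflux and sulA so SOS filamentation is blocked; test concentration not given here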; conditions: E. coli DRC41 growth, higher = more signal, called active from +8 up or from −8 down
[17] = probe aLefty2 binding to arrayed compounds – biochemical, biotinylated probe, 635/667 nm fluorescence, primary screen (AID 1094); conditions: small-molecule microarray, higher = more signal;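 also: score merges spot fluorescence near 667 nm with spot signal-to-noise ratio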
[18] = system: Noggin (protein binding on small-molecule microarray); assay: small molecules binding Noggin protein – biochemical, 635/667 nm fluorescence, primary screen (AID 1095); conditions: 635 nm fluorescence, higher = more signal;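 also: score merges 667 nm feature fluorescence with signal to noise over triplicate slides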
[19] = target: Neurogenic locus notch homolog protein 3 (Homo sapiens) (UniProt Q9UM47); assay: small molecules binding NOTCH3 protein – biochemical, 635/667 nm fluorescence, primary screen (AID 1096); conditions: small-molecule microarray, 635 nm fluorescence, higher = more signal
[20] = probe aEGFR binding to arrayed compounds – biochemical, biotinylated probe, 635/667 nm fluorescence, primary screen (AID 1097); conditions: small-molecule microarray, higher = more signal;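 also: probe is a biotinylated anti-EGFR antibody binding compounds printed on slides; score combines fluorescence near 667 nm and signal to noise of each spot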

SMILES | composite z-score [1] | composite z-score [2] | composite z-score [3] | composite z-score [4] | composite z-score [5] | composite z-score [6] | composite z-score [7] | z-score [8] | composite z-score [9] | composite z-score [10] | composite z-score [11] | z-score [12] | z-score [13] | z-score [14] | composite z-score [15] | z-score [16] | composite z-score [17] | composite z-score [18] | composite z-score [19] | composite z-score [20]
O=C1OCC=C[C@H]2OC34C=CCN(CCN5CCOCC5)C(=O)[C@H]3N(CCCCCO)C(=O)[C@@H]4[C@@H]12 (stereo not given in full) | -0.099 | 0.298 | -0.128 | -0.191 | 0.0385 | -0.0529 | 1.43 | 0.401 (inactive) | -0.452 | -0.236 | -0.0623 | -1 (inactive) | -0.586 (inactive) | -0.406 (inactive) | 2.22 | -0.0128 (inactive) | -0.0282 | 0.0316 | -0.255 | -0.0831
CC(C)(C)N1CC=CC23O[C@@H]4C=CCCOC(=O)C4[C@H]2C(=O)N(CCCO)[C@@H]3C1=O (stereo not given in full) | 0.248 | -0.527 | -0.181 | -0.642 | -1.5 | -0.509 | -0.174 | 0.489 (inactive) | -0.383 | -0.0994 | -1.49 | 0.0588 (inactive) | -0.37 (inactive) | -0.199 (inactive) | -1.09 | 1.04 (inactive) | -0.195 | -0.399 | -1.7 | -0.268
CN(C)CCCC[C@@H]1NC(=O)[C@H]2C[C@@H](C(=O)NCCCCCCNC(=O)CS)[C@@H](c3ccc(O)cc3)N2C1=O | 0.0462 | 0.576 | -0.116 | 0.165 | -0.549 | 0.848 | 1.11 | 1.15 (inactive) | -0.337 | -0.125 | 1.17 | -1.22 (inactive) | -0.225 (inactive) | -0.342 (inactive) | 3.31 | 0.937 (inactive) | -0.0785 | 1.58 | 0.196 | -0.173
COCCOC(=O)N1C(=O)[C@@]2(c3cc(C#CCCO)ccc31)[C@H](c1ccc(OCCO)cc1)N1[C@H](c3ccccc3)[C@H](c3ccccc3)OC(=O)[C@H]1[C@@H]2C(=O)N1CCc2cc(OC)c(OC)cc2C1 | -0.392 | 0.444 | -0.0732 | 0.375 | 0.921 | 0.635 | 1.25 | -0.355 (inactive) | 0.159 | -0.0618 | 1.55 | 2.59 (inactive) | 1.28 (inactive) | 4.19 (inactive) | 2.48 | 0.37 (inactive) | 0.022 | 1.05 | 1.13 | 0.0365
COCCCNC(=O)[C@]1(Cc2ccccc2)N=C(c2ccc(OCCCO)cc2)O[C@@H]1c1ccccc1N=[N+]=[N-] | 0.29 | 1.54 | 0.12 | 0.632 | 1.02 | 0.725 | 1.2 | -0.309 (inactive) | 1.47 | -0.0994 | 1.56 | -0.499 (inactive) | -0.357 (inactive) | 1.37 (inactive) | 3.16 | 0.49 (inactive) | -0.02 | 1.67 | 1.15 | -0.0238
COc1ccccc1CN1C(=O)c2ccccc2[C@](Cc2ccccc2I)(C(=O)NCCN2CCOCC2)[C@@H]1c1ccc(CO)cc1 | -0.291 | 0.148 | 0.103 | 0.479 | 1.37 | 1.39 | 1.3 | -3.32 (inactive) | 1.08 | -0.189 | 1.54 | -2.4 (inactive) | 0.548 (inactive) | -0.168 (inactive) | 3.27 | 0.0429 (inactive) | -0.0028 | 1.12 | 1.09 | -0.0502
[N-]=[N+]=NCc1ccccc1[C@H]1OC(c2ccc(OCCCO)cc2)=N[C@@]1(Cc1ccccc1)C(N)=O | 0.712 | 0.163 | 0.0138 | 0.68 | 1.05 | 1.36 | 1.1 | 2.79 (inactive) | 1.24 | 0.0623 | 1.56 | -0.116 (inactive) | -1.07 (inactive) | -0.443 (inactive) | 3.37 | 0.369 (inactive) | 0.408 | 0.429 | 1.13 | 0.29
O=C(O)[C@@]1(Cc2ccccc2)COC(c2ccc(OCCCO)cc2)=N1 | 0.805 | -0.24 | -0.0886 | -0.24 | -0.287 | 1.19 | 1.2 | 0.809 (inactive) | 0.519 | -0.0994 | -0.269 | 0.661 (inactive) | 1.01 (inactive) | 1.3 (inactive) | 2.64 | 0.598 (inactive) | -0.0915 | -0.66 | -0.776 | -0.229
N#Cc1ccc(NN2C(C(O)c3ccco3)C=CC3C(=O)N(c4ccccc4)C(=O)C32)cc1 (stereo not given) | 0.188 | -0.0615 | -0.0133 | 0.758 | 0.54 | 0.989 | 0.754 | 0.768 (inactive) | 0.39 | -0.249 | 0.327 | 0.0011 (inactive) | 0.376 (inactive) | 1.7 (inactive) | 2.41 | -3.5 (inactive) | 0.0815 | -0.0593 | 0.591 | -0.0411
COc1ccc([Si](C)(C)[C@H]2[C@H](CCO)O[C@@]3(C(=O)N(Cc4cccc(N5CCOC5=O)c4)c4ccccc43)[C@@H]2C)cc1 | -0.167 | -0.16 | -0.034 | 0.674 | 0.849 | 0.843 | 0.783 | -2.15 (inactive) | -0.292 | 0.0373 | 1.39 | 2.81 (inactive) | -0.406 (inactive) | 34 (active) | 2.39 | 0.228 (inactive) | 0.514 | 0.459 | 1.14 | -0.0973
